# Laboratory results taken from PubChem BioAssay AID1053117 (Broad Institute, 2014).
# Entries with a potency or affinity are not part of this list. Calls of active or inactive are those of the source.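 How the source made its calls: active means compounds lowering cell ATP signal with a fitted half-effect dose at most twice the top valid dose; inconclusive means flat curve with 30 to 70% signal loss, or bad fit; inactive means wrong direction, flat within 30%, or weaker than limit.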
# Test: HEK293 cell cytotoxicity, dose response, cytotoxicity control, cherry-picks, set 5 (AID 1053117);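 further: more negative means greater loss of ATP signal and more cytotoxicity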
row,Structure (SMILES),outcome
1,COC(=O)C[C@@H]1CC[C@@H]2[C@H](COc3ccc(NC(=O)Cc4cccs4)cc3C(=O)N2C)O1,inactive
2,N#C[C@@H]1[C@H](c2ccccc2C2=CCCCC2)[C@@H](CO)N1S(=O)(=O)c1ccccc1,inactive
3,Cc1ccc(S(=O)(=O)N2CC[C@@H]3[C@H]2c2cc(-c4cccc(C(=O)N(C)C)c4)ccc2N[C@@H]3CO)cc1,inactive
4,C[C@H]1CN([C@@H](C)CO)C(=O)c2cc(NC(=O)C3CCCCC3)ccc2O[C@H]1CN(C)Cc1ccc(-c2ccccc2)cc1,inactive
5,OC(CNC1CCCc2ccccc21)COc1c(Cl)cccc1Cl (stereo not drawn),inactive
6,O=C(NCc1ccccc1)c1ccc(-c2cn[nH]c2)c2ccoc12,inactive
7,O=C(c1cccnc1)N1C[C@H]2[C@@H](c3ccccc31)[C@H](CO)N2CC1CCCC1,inactive
8,COc1ccc(-c2oc3ncnc(NCCCN4CCOCC4)c3c2-c2ccc(OC)cc2)cc1,inactive
9,C[C@H](CO)N1C[C@H](C)[C@H](CN(C)C(=O)Nc2cccc3ccccc23)Oc2c(NC(=O)Nc3ccc(C(F)(F)F)cc3)cccc2C1=O,inactive
10,CCCc1cc(C(=O)OC)c(NC(=O)CCC(=O)O)s1,inactive
11,CCc1nc2c(OCCc3cccc(OC)c3)cccn2c1N(C)C(=O)c1ccc(C)cc1,inactive
12,C[C@@H]1CN([C@H](C)CO)C(=O)c2cc(NC(=O)CCCN(C)C)ccc2O[C@@H]1CN(C)Cc1ccc(-c2ccccc2)cc1,inactive
13,COc1ccc(C)cc1N(CC(=O)Nc1cccc(N(C)S(C)(=O)=O)c1)S(C)(=O)=O,inactive
14,C[C@H](O)C#Cc1ccc2c(c1)O[C@@H](CN(C)C)[C@H](C)CN([C@H](C)CO)S2(=O)=O,inactive
15,CC(C)(C)[S@@](=O)N1Cc2cc(C(=O)NCc3ccccc3F)nc(-c3cccc(-c4cncnc4)c3)c2[C@H]1CCO,inactive
16,Cc1ccc(-c2nc3ncccc3o2)cc1NC(=O)c1ccco1,inactive
17,S=C(NCC1CCCO1)Nc1ccc(Cl)cc1Cl (stereo not drawn),inactive

row,Structure (SMILES),outcome
1,Fc1cnc(N2CCN(c3ccccc3)CC2)nc1N1CCN(c2ccccc2)CC1,inactive
2,O=C(NCCS(=O)(=O)N1CCN(c2ccc(F)cc2)CC1)c1ccc(Br)o1,inactive
3,Cc1ccc(Nc2nnc(SCc3ccccc3)s2)cc1,inactive
4,C[C@@H]1CN([C@H](C)CO)C(=O)c2cc(-c3ccccc3)cnc2O[C@H]1CN(C)Cc1ccccc1,inactive
5,Cc1cccc(NC(=O)c2ccc(C3SCC(=O)N3CCc3ccccc3)cc2)c1 (stereo not drawn),inactive
6,O=C(Nc1nc(-c2ccncc2)cs1)C1COc2ccccc2O1 (stereo not drawn),inactive
7,N#C[C@@H]1[C@H](c2ccccc2C2=CCCCC2)[C@H](CO)N1S(=O)(=O)c1ccccc1,inactive
8,COCC(=O)Nc1ccc2c(c1)C(=O)N(C)[C@@H]1CC[C@H](CC(=O)NCc3ccccc3Cl)O[C@@H]1CO2,inactive
9,C[C@@H]1CN([C@H](C)CO)C(=O)c2cc(NC(=O)CCCN(C)C)ccc2O[C@H]1CN(C)Cc1ccc(-c2ccccc2)cc1,inactive
10,C[C@H](O)C#Cc1ccc2c(c1)O[C@H](CN(C)C)[C@@H](C)CN([C@@H](C)CO)S2(=O)=O,inactive
11,O=C(Nc1ccccc1F)N1C[C@@H]2[C@H](c3ccccc31)[C@H](CO)N2C(=O)C1CC1,inactive
12,CCOc1ccccc1NC(=O)c1c(NC(=O)CCC(=O)O)sc2c1CCCCC2,inactive
13,CC(C)Cc1nnc(NC(=O)CSc2nc(N)cc(=O)[nH]2)s1,inactive
14,Cc1ccc(N(CC(=O)NCc2ccco2)S(=O)(=O)c2ccccc2)cc1,inactive
15,Cc1c(NC(=O)c2ccc3nsnc3c2)cccc1[N+](=O)[O-],inactive
16,N#Cc1ccc(-c2ccc3c(c2)[C@@H]2[C@@H](CCN2S(=O)(=O)c2ccccc2F)[C@H](CO)N3)cc1,inactive
